{"source": "PubChem BioAssay AID1845224", "about": "(National Center for Advancing Translational Sciences (NCATS), 2023)", "note": "Results filed as inconclusive are left out. Unmarked numbers belong to inactive results. Activity calls are given as the source filed them. The call rests on the fitted dose curve; in most records, active means well fitted curve in the direction sought with a large enough effect; inconclusive means small, poorly fitted or top-dose-only effect, or another doubt; inactive means no such curve, though single readings can be large or run the other way."}
{"tested_on": "NanoLuc luciferase (engineered Oplophorus gracilirostris luciferase)", "experiment": "Confirmatory Nanoluciferase (NLuc) qHTS assay for identification of artifact compounds; further: potency means the concentration at half of the fitted maximal effect; on activity change, negative = inhibition: % of control where 0% means no effect.", "conditions": "secreted NLuc in S16 cell medium, luminescence, 5 min; series mostly up to 39 µM; activity change, negative = inhibition: at the top concentration", "procedure,_shortened": "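Conditioned medium from NLuc-expressing S16 cells (diluted 1:55) was incubated with compounds for 15 min at room temperature. Nano-Glo substrate (1:100) was then added, and luminescence was read after 5 min.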"}
{"molecule": "COc1ccc(CNC(=O)C(=O)NCC(c2ccco2)S(=O)(=O)c2ccc(C)cc2)cc1", "note": "(stereo not drawn)", "activity change, negative = inhibition": "-3.51%"}
{"molecule": "O=C(Nc1ccc(Br)cc1)c1cccc(C(=O)Nc2ccc(Br)cc2)c1", "activity change, negative = inhibition": "-2.91%"}
{"molecule": "CNS(=O)(=O)c1cn(CC(=O)N2CCN(c3ccc(C(C)=O)cc3)CC2)cc1S(=O)(=O)NC", "activity change, negative = inhibition": "-15.7%"}
{"molecule": "COc1ccc(C2Nc3ccccc3C(=O)N2Cc2ccccc2)cc1Oc1ccc(NC(C)=O)cc1", "note": "(stereo not drawn)", "activity change, negative = inhibition": "-10.2%"}
{"molecule": "CCc1ccc(Cn2c(CNS(=O)(=O)c3ccc(Cl)s3)nc3cccnc32)cc1", "activity change, negative = inhibition": "-7.88%"}
{"molecule": "COc1ccc(CC(N)C(=O)N[C@H]2[C@@H](O)[C@H](n3cnc4c(N(C)C)ncnc43)O[C@@H]2CO)cc1", "note": "(stereo partly drawn)", "activity change, negative = inhibition": "-0.358%"}
{"molecule": "COc1ccccc1N1CCN(S(=O)(=O)c2c(C)nc3sc(C)c(C)n3c2=O)CC1", "activity change, negative = inhibition": "-6.1%"}
{"molecule": "Cc1ccc(N2CC(NC(=O)C(=O)c3c[nH]c4ccccc34)CC2=O)cc1", "note": "(stereo not drawn)", "activity change, negative = inhibition": "-9.92%"}
{"molecule": "COc1cccc2cc(C(=O)Nc3ccc(F)c(F)c3)c(=O)oc12", "activity change, negative = inhibition": "-6.18%"}
{"molecule": "CCOC(=O)c1ccc(N2C(=O)c3[nH]nc(-c4ccc(C)cc4)c3C2c2ccc(O)cc2)cc1", "note": "(stereo not drawn)", "activity change, negative = inhibition": "-2.76%"}
{"molecule": "CCOC(=O)C1=C(CNCc2ccc(Cl)cc2)NC(=O)NC1c1ccccc1", "note": "(stereo not drawn)", "activity change, negative = inhibition": "-27.2%"}
{"molecule": "CCCC[C@H]1C2=C3[C@@H](CC(C(=O)OC)=C[C@@H](C(=O)OC)[C@H]3C(C)(C)C2=O)n2c(=O)n(-c3ccccc3)c(=O)n21", "activity change, negative = inhibition": "-3.75%"}
{"molecule": "CN(C)c1ccc(CNC(=O)c2ccc3c(c2)N(C)C(=O)C2CCCCN32)cc1", "note": "(stereo not drawn)", "activity change, negative = inhibition": "-7.38%"}
{"molecule": "CCOc1ccccc1-n1nnc(-c2nc(-c3ccccc3)no2)c1N", "activity change, negative = inhibition": "-7.29%"}
{"molecule": "COC(=O)c1scc(-c2ccc(C)cc2)c1S(=O)(=O)Nc1cc(Cl)ccc1C", "activity change, negative = inhibition": "-2.44%"}
{"molecule": "Cc1cc2oc(=O)cc(C)c2c2occ(-c3ccc(Cl)cc3)c12", "activity change, negative = inhibition": "-1.13%"}
{"molecule": "C[C@H](CCC(=O)O)[C@H]1CC[C@H]2[C@@H]3CC[C@@H]4C[C@H](O)CC[C@]4(C)[C@H]3CC[C@]12C", "activity change, negative = inhibition": "-1.22% [at 78.4 µM]"}
{"molecule": "O=C(CSc1ccnc(=O)[nH]1)NCc1ccc(F)cc1", "activity change, negative = inhibition": "-1.74%"}
{"molecule": "O=c1oc2ccc(F)cc2cc1-c1nc(-c2cccs2)no1", "activity change, negative = inhibition": "-6.64%"}
{"molecule": "CCOc1ccccc1C(=O)Nc1cccc2ccc(C)nc12", "activity change, negative = inhibition": "-12.5%"}
{"molecule": "COC(=O)C1=C[C@@H](C(=O)OC)C2C3=C(C(=O)[C@]2(C)NC(=O)c2ccccc2)[C@H](C)n2c(=O)n(C)c(=O)n2[C@@H]3C1", "note": "(stereo partly drawn)", "activity change, negative = inhibition": "-5.36%"}
{"molecule": "CCOC(=O)c1c(S(=O)(=O)NCC(=O)Nc2ccc(F)cc2C)c(C)n(C)c1C", "activity change, negative = inhibition": "-2.68%"}
{"molecule": "CC(=O)Nc1cc(-c2ccccc2)nn1Cc1cccc(Cl)c1", "activity change, negative = inhibition": "-0.214%"}
{"molecule": "O=C(Oc1ccccc1Cl)c1cc(-c2ccc3c(c2)OCCO3)on1", "Potency": "1540 nM (active)"}
{"molecule": "CCOC(=O)c1c(S(=O)(=O)N2CCCC(C(=O)NCc3ccc(F)cc3)C2)c(C)n(CC)c1C", "note": "(stereo not drawn)", "activity change, negative = inhibition": "-14.8%"}
{"molecule": "Cc1cc(C)cc(NC(=O)CSc2oc(-c3cccs3)nc2S(=O)(=O)c2ccccc2)c1", "activity change, negative = inhibition": "-14.4%"}
{"molecule": "COc1ccccc1-c1nc2cc(NC(=O)c3ccccc3Cl)ccc2o1", "activity change, negative = inhibition": "-4.05%"}
{"molecule": "CC1CCN(c2ccc(-c3nc(C(C)C)no3)cc2[N+](=O)[O-])CC1", "activity change, negative = inhibition": "-3.52%"}
